Reference: PubChem BioAssay AID1024 (Sanford-Burnham Center for Chemical Genomics, 2008)
The whole screen tested about 96,000 compounds, of which about 1,400 (1.5%) were called active. What follows is part of a selection rich in actives, with near analogues and random picks from the rest. Unmarked numbers belong to inactive results.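 How the source made its calls: active means activation factor of 2 or more for CYP2C9 at a 5 µM dose; inactive means the rest.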

target: Cytochrome P450 2C9 (Homo sapiens) (UniProt P11712); test: human CYP2C9 activators, primary screen, biochemical, luminescence (AID 1024); details: recombinant CYP2C9, luciferin-H conversion, at 5 µM, active compounds read high, factor 1 = untreated enzyme, 0 = blocked;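 further: 0 = sulfaphenazole-blocked wells and 1 = vehicle-only wells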
Sequence (P11712 whole entry, looked up): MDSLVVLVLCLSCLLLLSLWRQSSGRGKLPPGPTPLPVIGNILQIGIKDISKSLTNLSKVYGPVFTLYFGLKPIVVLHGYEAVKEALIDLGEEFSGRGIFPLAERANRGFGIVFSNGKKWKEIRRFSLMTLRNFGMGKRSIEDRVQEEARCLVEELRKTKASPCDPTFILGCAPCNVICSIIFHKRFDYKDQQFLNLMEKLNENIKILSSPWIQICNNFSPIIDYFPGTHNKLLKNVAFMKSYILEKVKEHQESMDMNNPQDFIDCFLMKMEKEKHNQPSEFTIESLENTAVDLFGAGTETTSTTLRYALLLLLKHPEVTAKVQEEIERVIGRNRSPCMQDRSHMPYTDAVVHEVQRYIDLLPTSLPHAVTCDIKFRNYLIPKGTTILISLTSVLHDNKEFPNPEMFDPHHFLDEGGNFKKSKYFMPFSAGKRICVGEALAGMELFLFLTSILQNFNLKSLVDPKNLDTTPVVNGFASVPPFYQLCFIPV

Structure (SMILES) | activation factor
O=C(CNC(=O)OCc1ccccc1)Oc1cc2oc(=O)cc(-c3ccccc3)c2cc1Cl | 0.2
O=C(NCc1ccccn1)c1cc(-c2ccccc2Cl)on1 | 2.6 (active)
O=C(NCCCN1CCN(C2CCCCC2)CC1)Nc1ccccc1C(F)(F)F | 1
COC(=O)C(C)N(C#N)c1nc(C)nc(C)n1 (centres undefined) | 2.4 (active)
CNC(=O)c1csc(-c2ccccc2)n1 | 0.9
Cc1cc(C(=O)CSc2nc(N)cc(=O)[nH]2)c(C)n1CCc1ccc(Cl)cc1 | 0.9
O=C(CN1CCOCC1)Nc1cc(Cl)ccc1Cl | 2.4 (active)
COc1ccc(Cl)cc1C(=O)NCC#N | 1.8
Cn1c(=O)c2c(nc(N3CCCCCC3)n2CC(=O)c2ccc(Br)cc2)n(C)c1=O | 0.8
Cc1cc([N+](=O)[O-])ccc1NCc1cccc([N+](=O)[O-])c1 | 1
O=C(NCCc1ccccn1)c1cc(C(=O)C2CCCCC2)c[nH]1 | 0.9
CCN(CC)Cc1csc2ccc(Br)cc12 | 1.1
CCC(C)NC(=O)c1cc(Cl)ccc1OC (centres undefined) | 2.7 (active)
Cc1nnsc1S(=O)(=O)Cc1ccccc1Cl | 1
COc1ccc(/C=C(\NC(=O)c2ccc(OC)c(OC)c2)C(=O)NCCc2c[nH]c3ccccc23)cc1 | 0.6
Cn1cc(CCC(=O)NCc2ccc3c(c2)OCO3)c2ccccc21 | 2.2 (active)
Cc1cccc(NC(=O)C2CCN(S(=O)(=O)c3cccc4cccnc34)CC2)c1 | 2.8 (active)
COC(=O)/C=C/C(=O)NCc1ccco1 | 1
CCCOc1ccccc1C(=O)NCCCC(=O)O | 1.1
CCOc1ccc(S(=O)(=O)N2CCCCCC2)c2ccccc12 | 1.5
O=C(Nc1ccc(Br)cc1)c1cccc(NC(=O)C2C3CC4OC(=O)C2C4C3)c1 (centres undefined) | 0.3
COc1cccc(/C=N\Nc2nncc(-c3ccccc3)n2)c1 | 0.9

Structure (SMILES) | activation factor
COc1ccc(CNC(=O)C2CCC(CNc3c(N4CCOCC4)c(=O)c3=O)CC2)cc1 (centres undefined) | 1.1
C=CCc1cccc2cc(C(=O)N3CCN(C(=O)OCC)CC3)c(=O)oc12 | 2.1 (active)
COc1ccc(Cl)cc1S(=O)(=O)Nc1cccc(C(=O)O)c1 | 0.9
O=C(O)C1CCCN(S(=O)(=O)c2cccc3cccnc23)C1 (centres undefined) | 1.2
O=C(NCc1ccccc1Cl)c1csc2c1CCCCC2 | 2.5 (active)
O=C(Nc1nccs1)C1CCCN1S(=O)(=O)c1cccc2cccnc12 (centres undefined) | 0.5
CCN1CCN(C(=O)/C=C\C(=O)O)CC1 | 1
CCOC(=O)C1(S(=O)(=O)c2ccc(Cl)cc2)CCN(Cc2ccccc2)CC1 | 0.8
COc1ccccc1Cc1nc(-c2ccc(C)cc2)no1 | 0.9
Cc1ccc2nc(SCc3nnc(-c4ccccc4[N+](=O)[O-])o3)c(C#N)cc2c1 | 0.8
COc1cc(OC)c(C(=O)Nc2ccc(N(C)C)cc2)cc1OC | 0.7
Cc1nn(-c2ccccc2)c(Cl)c1C(=O)Nc1ccccc1 | 1.5
CCCCOCCCNC(=O)c1ccccc1OCC | 2.9 (active)
CCn1cc(C(=O)N/N=C(/C)c2ccc(F)cc2)c(=O)c2cc(F)c(N3CCCC3)cc21 | 0.9
COc1ccccc1NC(=O)/C=C/C(N)=O | 1.2
COc1ccc(N(CC(=O)N/N=C/c2cccc3c2OCCO3)S(=O)(=O)c2ccc(NC(C)=O)cc2)cc1 | 0.2
COc1ccc([N+](=O)[O-])cc1NC(=O)CCc1ccccc1 | 1.7
O=C(Nc1ccccc1C(F)(F)F)c1cc(-c2ccc(O)cc2)on1 | 3.3 (active)
CCc1cc(C(c2ccccc2OC)N2CCOCC2)c(NC(=O)c2ccccc2)s1 (centres undefined) | 0.1
O=[N+]([O-])c1ccc(NCCCN2CCOCC2)c(Cl)c1 | 0.9
C=CCn1c(COc2ccccc2)nnc1SCC(=O)NCC(=O)OCC | 1.1
CCCn1c(C(Cc2ccccc2)NC(=O)COC)nc2ccccc21 (centres undefined) | 0.3

Structure (SMILES) | activation factor
Clc1ccc(Cl)c(Oc2ccc(Oc3nc(Cl)ccc3Cl)cc2)n1 | 2 (active)
COc1cc(/C=N\NC(=O)CNC(=O)c2cccc([N+](=O)[O-])c2)ccc1O | 1.1
CC1CCN(C(NC(=O)c2ccco2)C(=O)c2ccccc2)CC1 (centres undefined) | 0.3
COc1ccc(CCNC(=O)COC(=O)c2ccc[nH]c2=O)cc1 | 0.8
CC(C)(C)NC(=O)NC(=O)COC(=O)CCC1CCCCC1 | 0.9
CCOc1ccc(NC(=O)Nc2ccc(N(C)C(C)=O)cc2)cc1 | 1.1
CC(C)C(C)NC(=O)COc1ncnc2ccccc12 (centres undefined) | 0.9
COc1ccc(OC)c(/C=N/NC(=O)CSc2nnc(C)n2-c2ccccc2)c1 | 0.8
FC(F)(F)c1cccc(-c2cc3ccccc3nc2N2CCCC2)c1 | 0.9
CSc1nc(-c2ccco2)nn1C(=O)CCc1ccccc1 | 1.1
O=C1Nc2c(Br)cc(Br)cc2C1(O)N1CCOCC1 (centres undefined) | 3 (active)
O=C(Nc1ccc(S(=O)(=O)N2CCc3ccccc3C2)cc1)c1ccccc1 | 1
CCOC(=O)N1CCN(CC(=O)c2c(C)[nH]c3ccccc23)CC1 | 1.6
COc1ccc(Cl)cc1C(=O)Nc1ccc(N(C)C(C)=O)cc1 | 3.1 (active)
CCOc1ccc(C(=O)Nc2cc(OC)ccc2OC)cc1 | 2.1 (active)
Cc1cccc(C)c1NC(=O)CCS(=O)(=O)c1cccc2nsnc12 | 1
CNS(=O)(=O)c1cnccc1N1CCN(c2cccc(C)c2)CC1 | 0.4
CCCCNCc1ccc(SC)cc1 | 1
Cc1ccc(C(=O)N/C(=C/c2ccco2)C(=O)NCCc2c[nH]c3ccccc23)cc1C | 0.5
Cc1ccc(N2CCN(/N=C/c3cccs3)CC2)cc1 | 1.1
